The source of these data is PubChem BioAssay (NCI).

This assay has as its system HL-60(TB) leukemia. Description: NCI-60 one-dose screen, 48 h (100 = growth as untreated, 0 = no growth, -100 = all killed). The conditions noted are these: 10 µM unless noted.

About 83,000 compounds went through this panel and 20% of them were active in at least one assay; those are over-represented in the sample as a whole.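 Treatment: one concentration, 48 hours, 96-well format. Scoring: percent growth, with anything below 10 considered active.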 Unmarked numbers belong to inactive results. Active and inactive are the calls of the source.

With `CCOC(=O)c1c(O)cc(-c2ccccc2)cc1-c1sc(N(C)Cc2ccccc2)nc1Cl`, the growth was 100%. With `CC(=O)NNC(=O)c1sc(NC(C)=O)nc1C` the figure was 101%; with `COC1=CC(c2ccc[nH]2)=N/C1=C\c1[nH]c(C)c(C)c1CCC(=O)OCc1ccccc1`, -39.1% (active); with `O=C(CSc1nnc(-c2cc3c([nH]c4ccccc43)c(-c3cccc(O)c3)n2)n1-c1ccccc1)c1ccccc1`, 56.2%. Turning to `Cc1c2cccnc2c(C)c2c1c1cc(CO)ccc1n2C`, the growth is 31%. As for `Cc1ccc(/C=C/C(=O)c2ccc(-n3cc(CN4CCN(c5cc6c(cc5F)c(=O)c(C(=O)O)cn6C5CC5)CC4)nn3)cc2)cc1`, the figure is 98.8%; as for `CCOC(=O)c1nc(Nc2ccc(NC(=O)Nc3ccc(F)cc3)cc2)c2ccccc2n1`, 110%. With `C=C1C(=O)O[C@H]2[C@H]1CC/C(C(=O)Nc1ccc(OC)c(C(N)=O)c1O)=C\CC[C@@]1(C)O[C@@H]21` the figure was 0.316% (active); with `CN(C)c1ncc(-c2ccc(C(F)(F)F)cc2)c(NC2CCCCCC2)n1`, 39.8%; with `CC(C)OP(=O)(OC(C)C)c1ncc(-c2ccc(C(F)(F)F)cc2)c(NC2CCCCCC2)n1`, -43.9% [33.3 µM] (active). With `CCN(CC)CCCC(C)Nc1ccnc2c(OC)cccc12` (stereo not given) the figure was 52.6%; with `Nc1nc(N)c2cc(Sc3ccc4ccccc4c3)ccc2n1`, 31.4%.

Consider `NC1=Nc2cc(OCCCCN3Cc4ccccc4C3)c(OCC3CC3)cc2C12CCCC2`, for which the growth was 20.2%.

Regarding `CC1=CC2OC34COC3CC(OC(=O)C(F)(F)F)C4(C)C2(C)CC1` (stereo not given), the growth was 114%.

In the case of `Fc1ccc(-c2nc(-c3ccc(-c4nc5ccc(F)cc5[nH]4)cc3)no2)cc1`, the growth is 96.3%. With `COc1ccc(-c2nc(N/N=C/c3cccc(O)c3)nc(N3CCOCC3)c2C#N)cc1` the figure was 49.2%; with `Nc1nccc2c1ccn2-c1ccc(NC(=O)c2ccc(N3CCOCC3)c(C(F)(F)F)c2)cc1`, -4.36% (active). Turning to `NC(N)=N/N=C(/c1ccccc1)c1ccccc1F`, the growth is -47% (active). With `COc1ccc(/C=C(\C#N)c2cc3ccccc3[nH]2)cc1` the figure was 14.8%; with `COc1cc(/C=C/C(=O)/C=C/c2cc(OC)c3c(c2)OCO3)cc2c1OCO2`, 68.6%. As for `S=C=NP1(N=C=S)=NP(N=C=S)(N=C=S)=NP(N=C=S)(N=C=S)=NP(N=C=S)(N=C=S)=N1` (stereo not given), the figure is 60.7%; as for `Nc1ccc(-c2ccncc2)cc1NC(=O)N1CCCC1`, 120%; as for `O=C(CSc1nc2ccc([N+](=O)[O-])cc2[nH]1)Nc1cccc(Cl)c1`, 16.9%.

Regarding `O=C(Nc1ccc([N+](=O)[O-])cc1)C(=O)Nc1ccc([N+](=O)[O-])cc1`, the growth is 118%. As for `CCC(C)Nc1ccc(NC(C)CC)cc1` (stereo not given), the figure is 57.5%; as for `COc1cc(-c2cc(-c3cc(OC)c(OC)c(OC)c3)nc3nc(N)[nH]c(=O)c23)ccc1Oc1ccnc2cc(Cl)ccc12`, 11.4%; as for `Cc1nn(C)c2ncnc(N/N=C/c3cccc(O)c3O)c12`, -1.19% (active).

Regarding `O=c1cc(/C(=C2/C=CC=N2)c2ccc[nH]2)c2cc(Cl)ccc2o1`, the growth is 85.2%. With `CN(C)c1ccc(N=Nc2cccc3ccccc23)cc1` the figure was 77.4%; with `O=C1/C(=C/c2ccccc2[N+](=O)[O-])COc2ccc(O)c(O)c21`, -29.2% (active).

Consider `O=C1C(Br)=CC2C1C1C3CCC3C2(Br)C12OCCO2` (stereo not given), for which the growth was -6.23% (active). As for `COc1cccc(-c2nc(-c3ccc(NS(=O)(=O)c4ccccc4)cc3)[nH]c2-c2ccnc(Br)c2)c1`, the figure is -11.5% (active); as for `CCCOc1ccc(-c2nc(-c3ccc(N)cc3)cs2)cc1`, 56.7%; as for `COc1ccc(Br)c2ccccc12`, 88.4%. With `CN(C)c1ccc(C(=NO)c2ccc(N(C)C)cc2)cc1` the figure was 25%; with `CCCNCCC(C)=O`, 108%. Regarding `NC(CSC(c1ccccc1)(c1ccccc1)c1ccccc1)C(=O)O` (stereo not given), the growth was -0.908% (active). As to `CN1Cc2c(cc(CN3CCCCC3)n2C)C(c2ccc(Br)cc2)C1` (stereo not given), the growth is 83.8%. With `COc1ccc2c(c1)nc(N)c1c3cc(OC)c(OC)cc3cn21` the figure was 23.1%; with `Cc1cc(C)nc(SC2=C(Nc3cccc(Cl)c3)C(=O)N(Cc3ccccc3)C2=O)n1`, 18.1% [30 µM]; with `Cc1c(CN2CCN(C(=O)[C@H](C)O)CC2)sc2c(N3CCOCC3)nc(-c3cnc(N)nc3)nc12`, -7.28% (active). As for `O=C1C[C@H](c2ccccc2)[C@H](c2ccccc2)C1`, the figure is 88.1%; as for `Cc1ccc(C23CCC(=O)N2CCc2cncn23)cc1` (stereo not given), 95.7%; as for `ClC1=C(Cl)C(=C2C(Cl)=C(Cl)C(Cl)=C2Cl)C(Cl)=C1Cl`, 77.7%. As for `CC(=O)Nc1ccc(NC(C)=O)c2c1C(=O)c1ccccc1C2=O`, the figure is 154%; as for `CC1(C)OC2C(COC(c3ccccc3)(c3ccccc3)c3ccccc3)OC(c3c[nH]c4c(N)ncnc34)C2O1` (stereo not given), -34.4% (active); as for `COCc1cc2c(cc1Br)OCO2`, 105%. With `O=S(=O)(O)c1ccc(N=NSc2ccc3ccccc3c2)cc1`, the growth is 98.8%. As for `O=C1c2ccccc2-c2nnc(-c3ccc(Br)cc3)cc21`, the figure is 0.71% (active). With `COc1ccc(-c2nn(-c3ccc(NC(=O)Nc4ccc(Cl)c(C(F)(F)F)c4)cc3)cc2-c2ccncc2)cc1Cl` the figure was -11.9% (active); with `CC(C)(C)CC(C)(C)Nc1c(-c2c(O)c3ccccc3oc2=O)nc2sc3ccccc3n12`, 21.6%. With `Cc1nc(NC(=O)COc2ccc(/C=C3\Cc4ccc(Cl)cc4C3=O)cc2)sc1C` the figure was 86.5%. As to `CCCCSc1ncnc2c1ncn2C1CCCCO1` (stereo not given), the growth is 90.4%. With `Cc1ccn2c(-c3csc(Nc4cccc(O)c4)n3)c(C)nc2c1` the figure was -19.4% (active); with `COc1ccc(-c2cc(-c3cc(OC)c(OC)c(OC)c3)nc(N3CCOCC3)c2C#N)cc1`, 51.4%. Regarding `COC(=O)Nc1nc2ccc(C(=O)c3cccs3)cc2[nH]1`, the growth is -45.1% (active). As for `C=C1C(=O)O[C@H]2[C@H]1CC/C(COC(=O)CCSSCCC(=O)OC/C1=C/CC[C@@]3(C)O[C@H]3[C@H]3OC(=O)C(=C)[C@@H]3CC1)=C\CC[C@@]1(C)O[C@@H]21`, the figure is -47.9% (active); as for `CCOC(=O)c1c(Nc2nc3ccccc3s2)sc2c1CCC(=O)C2`, 58.7%.

Turning to `COc1ccn2c(C(C)=O)cc(C(=O)c3ccc4c(c3)Sc3ccccc3N4)c2c1`, the growth is -9.97% (active). For `O=C1c2cccc3c(-c4ccc5c(c4)ncn5C4CCCCC4)ccc(c23)C(=O)N1CCO`, the growth is 103%. As for `NC1=Nc2cc(OCCCN3Cc4ccccc4C3)c(OCC3CC3)cc2C12CCCC2`, the figure is 62.5%. With `CC(C)(C)OC(=O)Nc1ccc2c(c1)C(NC(=O)Nc1cccc(C#N)c1)CC(C)(C)O2` (stereo not given) the figure was 5.38% (active); with `CC1(c2ccccc2)OC1C(=O)O` (stereo not given), 103%.

Take `CC1CC(C)/C(=N/NC(N)=O)C(C(O)CC2CCC(=O)NC2=O)C1` (stereo not given): the growth is 40.1%. With `C=C1C(=O)O[C@H]2[C@H]1CC/C(COC(=O)NCC(=O)Nc1ccc(OC)c(C(N)=O)c1O)=C\CC[C@@]1(C)O[C@@H]21` the figure was -7.13% (active).

`Nc1nc(Nc2ccccc2)c(C=Nc2ccccc2)c(=O)[nH]1`: the growth was 98.9%. Regarding `O=C1Nc2cc(-c3cccc([N+](=O)[O-])c3)ccc2/C1=C/c1ccc[nH]1`, the growth was 101%. As for `CC(C)(C)n1cc(-c2ccnc(NCCNS(=O)(=O)c3ccc(Cl)cc3)c2)c(-c2cccc(O)c2)n1`, the figure is 39.4%. With `CN(C)CCCC1(c2ccc(F)cc2)OCc2cc(-c3csc4ccccc34)ccc21` (stereo not given) the figure was -52.1% (active); with `COc1ccc(-c2nc(-c3nc4cc(C)c(C)cc4[nH]3)cc3c2[nH]c2ccccc23)cc1`, -31.9% (active); with `CC(C)CCSC1=CC(=O)c2ccccc2C1=O`, 13.3%.

For the molecule `c1ccc(-c2ccc(-c3nc4ccccc4[nH]3)cc2)cc1`, the growth was 66.7%. As for `CO[C@H](C(=O)N[C@@H](CCCCNC(=O)OCc1ccccc1)C(=O)OC(C)(C)C)[C@@H]1Cc2cc3cc(OC4CC(OC5CC(O)C(O)C(C)O5)C(O)C(C)O4)c(C)c(O)c3c(O)c2C(=O)[C@H]1OC1CC(OC2CC(OC3CC(C)(O)C(O)C(C)O3)C(O)C(C)O2)C(O)C(C)O1` (stereo not given in full), the figure is -0.249% (active); as for `COc1cc(-c2cc(/C=C3\C(=O)Nc4cc(Cl)ccc43)[nH]n2)cc(OC)c1OC`, -34.9% (active); as for `CC(=O)Nc1ccc2c(c1)Cc1c(F)c(F)c(F)c(F)c1-2`, 65.5%. With `O=c1ccc(N=Nc2ccc([N+](=O)[O-])cc2)ccc1O` the figure was 10%; with `COc1ccc(-c2nc3sccn3c2-c2cc(-c3cc(OC)c(OC)c(OC)c3)on2)cc1`, 23.5%. As for `O=C(NCCN1CCOCC1)c1cncnc1Nc1ccc2c(ccn2Cc2ccccn2)c1`, the figure is 99.7%. As for `O=CN1N=C(c2cccc(Nc3ccnc4cc(Cl)ccc34)c2)CC1c1ccccc1` (stereo not given), the growth is -1.22% (active).

As to `CCc1c(C)c2cc3c(c(C)c2oc1=O)OCC(=O)N3`, the growth was 75.9%.

With `COCCCC/C(=N\OCCN)c1ccc(C(F)(F)F)cc1`, the growth is 122%.

As for `CC(C)Nc1cc(-c2c[nH]c(C(=O)N[C@H](CO)c3cccc(Cl)c3)c2)c(Cl)cn1`, the growth is 3.3% (active).

As for `CC/C=C\C[C@H]1C/C=C2/C(=O)C=C[C@H]2C/C=C\CCCC(=O)O1`, the growth is 7.94% (active). As for `O=C1Nc2ccccc2/C1=C/c1ccc[nH]1`, the figure is 103%; as for `C=CC[C@]1(O)CC[C@H]2[C@@H]3CCc4cc(O)ccc4[C@H]3CC[C@@]21C`, 75.1%.
